Records with an inconclusive call do not appear. Entries that show only a call come without a potency. Active and inactive are the calls of the source. Unless noted, the call rests on the fitted dose curve; in most records, active means well fitted curve in the direction sought with a large enough effect; inconclusive means small, poorly fitted or top-dose-only effect, or another doubt; inactive means no such curve, though single readings can be large; an effect the other way counts as inactive or inconclusive.
How the values were obtained:
[1] = Primary qHTS for small molecule stabilizers of the endoplasmic reticulum resident proteome: Secreted ER Calcium Modulated Protein (SERCaMP) assay (AID 1508630)
How it was run: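 The SH-SY5Y reporter protocol was run at 3 concentrations up to 38.3 uM (primary) or 11 concentrations (follow-up): 16 h compound, 100 nM thapsigargin for 4 h, then extracellular luciferase luminescence.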

[2] = biological target: Lysosomal acid glucosylceramidase (Homo sapiens) (UniProt P04062); test: Glucocerebrosidase-p2 (AID 348; in the data active means potency below about 10 µM; further: potency means the concentration at half of the fitted maximal effect); details: purified GBA, blue fluorogenic substrate, 40 min
How it was run: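 Normal human glucocerebrosidase (0.2 nM) with blue fluorogenic substrate (80 uM final) in citrate/phosphate pH 5.9 with 10mM sodium taurocholate, 0.01% tween-20; 40 min RT, NaOH/glycine stop; fluorescence Ex 365/Em 440; AC50 from a titration from 0.6 nM upwards.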

[3] = AP1 Signaling Pathway (AID 357; active means well fitted curve in either direction with a large enough effect, not every such curve was filed as active); details: ME-180 AP-1-bla reporter, EGF-induced, beta-lactamase ratio, 5 h; at 7.69 µM (top of the series) unless noted
How it was run: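 AP-1-bla ME-180 cells with beta-lactamase reporter under AP-1 response element, stimulated with EC50 EGF; compounds titrated, 5 hours at 37 degrees Celsius. CCF4 read at 460/530 nm ratio; positive and negative modulators judged by AC50.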

[4] = biological target: Cytochrome P450 1A2 (Homo sapiens) (UniProt P05177); test: p450-cyp1a2 (AID 410; calls by dose curve; further: potency means the concentration at half of the fitted maximal effect)
How it was run: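 O-Demethylation of luciferin 6' methyl ether by human CYP1A2 is monitored as luciferase luminescence. Substrate sits at Km (100uM); enzyme is 20nM. Values are scaled to 57 uM furafylline as maximal inhibition.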

[5] = NFAT Signaling Pathway (AID 444; active means well fitted curve in either direction with a large enough effect, not every such curve was filed as active;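 further: carbachol stimulus at about its EC50 of 1 µM final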); details: Jurkat NFAT-bla M1, carbachol, beta-lactamase ratio, 5 h; at 7.69 µM (top of the series) unless noted
How it was run: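 Jurkat cells carrying an NFAT-driven β-lactamase reporter and co-transfected muscarinic M1 receptor were treated with compound plus carbachol (1 uM final, an EC50 level) for 5 h at 37 °C. CCF4 loading followed for 1 h at RT; 460/530 nm ratio gave %activity.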

[6] = Stat Signaling Pathway (AID 446; active means well fitted curve in either direction with a large enough effect, not every such curve was filed as active;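 further: ME-180 cervical cancer cells given 40 pM IL-6 alongside compound; SIE-controlled beta-lactamase reporter measured as 460/530 nm FRET emission ratio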); details: ME-180 (cervical carcinoma) SIE beta-lactamase reporter, IL-6 stimulated, 5 h; at 7.69 µM (top of the series) unless noted
How it was run: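 Normalization used AC90 stimulation (300 pM IL-6) and AC90 inhibition (125 nM pan-JAK inhibitor at 40 pM IL-6). The underlying signal is SIE-driven beta-lactamase in ME-180 cells after 5 h IL-6 exposure with compound.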

[7] = biological target: Glucocorticoid receptor (Homo sapiens) (UniProt P04150); test: GR-EFC Redistribution (AID 451; calls by dose curve; further: potency means the concentration at half of the fitted maximal effect); details: CHO-K1 GR-EFC translocation, beta-gal luminescence, 2 h
How it was run: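 CHO-K1 cells stably expressing nuclear-localized β-gal enzyme acceptor and GR fused C-terminally to the enzyme donor fragment; ligand-driven nuclear translocation restores β-gal by complementation. Compounds titrated up to 46 uM final, 2 h at 37 °C; luminescence read.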

[8] = biological target: 3',5'-cyclic-AMP phosphodiesterase 4B (Homo sapiens) (UniProt Q07343); test: qHTS Assay for Inhibitors of PDE-IV (AID 607; active means well fitted activation curve with a large enough effect in the main read-out, with a control signal flat, not every such curve was filed as active)
How it was run: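 HEK293 ACTOne cells with CNG channel (1000/well), endogenous PDE4; membrane potential dye, compounds up to 22.9 uM final. Fluorescence Ex 535/Em 590; RO 20-1724 (100 uM final) as reference.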

[9] = biological target: Cytochrome P450 3A4 (Homo sapiens) (UniProt P08684); test: qHTS Assay for Activators of Cytochrome P450 3A4 (AID 885); further: nearly all actives have a fitted effect of over 65% in size; further: potency means the concentration at half of the fitted maximal effect
How it was run: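 Human CYP3A4 dealkylates Luciferin-PPXE to luciferin, which luciferase detection converts to light. Substrate was at its KM (25uM), buffer 200mM KPO4, reaction 60 min at RT.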

[10] = qHTS Assay for Lipid Storage Modulators (AID 1519; calls by dose curve); details: Drosophila S3 cells, BODIPY lipid droplet/cell ratio, laser cytometry, cells loaded with oleic acid; for activity change, negative = inhibition: at 57.5 µM (top of the series)
How it was run: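 Cells seeded at 5,000 per well were treated with compounds over a concentration series and loaded with oleic acid (400 uM, as added). Lipid droplet fluorescence (488 nm excitation, 500-530 nm channel) was read by laser-scanning cytometry and normalized to 20 uM Triacsin C.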

[11] = biological target: Rap guanine nucleotide exchange factor 3 (Homo sapiens) (UniProt O95398); test: Confirmatory qHTS for antagonist of cAMP-regulated guanine nucleotide exchange factor 3 (EPAC1) (AID 1645880); further: nearly all actives have a fitted effect of over 55% in size
How it was run: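 Released BODIPY-GDP fluoresces less than Rap1-bound BODIPY-GDP; the signal is followed at 480/540 nm at 5-min intervals over 30 min, after 5 min at room temperature. Reactions contain 100 nM EPAC1, 250 nM RAP1B-BODIPY-GDP and 50 uM GDP; results are normalized to ATA and DMSO.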

[12] = biological target: Rap guanine nucleotide exchange factor 3 (Homo sapiens) (UniProt O95398); test: Confirmatory qHTS for agonist of cAMP-regulated guanine nucleotide exchange factor 3 (EPAC1) (AID 1645881);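 further: EPAC1 catalysed release of BODIPY-GDP from Rap1B seen as fluorescence loss; nearly all actives have a fitted effect of over 75% in size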
[13] = biological target: Rap guanine nucleotide exchange factor 4 (Homo sapiens) (UniProt Q8WZA2); test: Confirmatory qHTS for agonist of cAMP-regulated guanine nucleotide exchange factor 4 (EPAC2) (AID 1645884);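 further: nucleotide exchange releases bodipy-GDP from Rap1 and this lowers its fluorescence; nearly all actives have a fitted effect of over 65% in size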
[14] = biological target: Rap guanine nucleotide exchange factor 4 (Homo sapiens) (UniProt Q8WZA2); test: Confirmatory qHTS for antagonist of cAMP-regulated guanine nucleotide exchange factor 4 (EPAC2) (AID 1645885); further: nearly all actives have a fitted effect of over 25% in size
[15] = biological target: Glucocorticoid receptor (Homo sapiens) (UniProt P04150); test: GR-GFP Redistribution (AID 450;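 active means compounds whose dose series gives a full or clear partial fitted curve of increased nuclear translocation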; further: potency means the concentration at half of the fitted maximal effect); details: U2OS GR-GFP nuclear translocation, laser cytometry, 2 h
[16] = biological target: Mitogen-activated protein kinase 10 (Mus musculus) (UniProt Q61831); test: JNK3 AlphaScreen Assay (AID 530; active means well fitted curve in either direction with a large enough effect, not every such curve was filed as active;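 further: kinase came from lysate of stimulated human HepG2 cells; signal reports phosphorylation of biotinylated GST-cJun 1-79 at Ser73 with 10 µM ATP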)
How it was run: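 Phosphorylation of biotinylated GST-cJun(1-79) at Ser73 is measured by AlphaScreen proximity luminescence. Enzyme is JNK3 in HepG2 lysates activated with interleukin-1beta and tumor necrosis factor alpha; ATP is 10 uM final.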

[17] = biological target: Dual specificity protein kinase CLK4 (Homo sapiens) (UniProt Q9HAZ1); test: qHTS Assay for Inhibitors of CDC-like Kinase 4 (Kinase-Glo Assay) (AID 1770); further: nearly all actives have a fitted effect of over 65% in size
How it was run: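 Inhibition was judged from remaining ATP, measured by Ultra-Glo luciferase bioluminescence after Clk4 (25 nM) had acted on RS peptide at 1 uM ATP for 4.5 hours, room temperature.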

[18] = biological target: Dual specificity protein kinase CLK4 (Homo sapiens) (UniProt Q9HAZ1); test: qHTS Assay for Inhibitors of CDC-like Kinase 4 (ADP-Glo Assay) (AID 1771); further: nearly all actives have a fitted effect of over 70% in size
How it was run: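 Compounds are pin-transferred onto substrate mix (100 uM RS peptide, 1 uM ATP), then 25 nM Clk4 is added. After 1 hr at room temperature, ADP-Glo reagent runs 45 min, detection reagent 30 min, then luminescence is read.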

[19] = biological target: Dual specificity protein kinase CLK4 (Homo sapiens) (UniProt Q9HAZ1); test: qHTS Assay for Inhibitors of CDC-like Kinase 4 (ADP-FP Assay) (AID 1795);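 further: recombinant human CLK4 phosphorylating RS repeat peptide at 1 µM ATP; nearly all actives have a fitted effect of over 60% in size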
How it was run: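 Inhibition of ADP formation by 6.25 nM Clk4 is measured using 1 uM ATP and 100 uM RS repeat peptide over one hour. Produced ADP displaces a fluorescent tracer from antibody, lowering polarization.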

[20] = measured here: cell count channel max response
[21] = measured here: lipid channel max response

Rap guanine nucleotide exchange factor 3 (Homo sapiens), sequence (O95398 whole entry, looked up): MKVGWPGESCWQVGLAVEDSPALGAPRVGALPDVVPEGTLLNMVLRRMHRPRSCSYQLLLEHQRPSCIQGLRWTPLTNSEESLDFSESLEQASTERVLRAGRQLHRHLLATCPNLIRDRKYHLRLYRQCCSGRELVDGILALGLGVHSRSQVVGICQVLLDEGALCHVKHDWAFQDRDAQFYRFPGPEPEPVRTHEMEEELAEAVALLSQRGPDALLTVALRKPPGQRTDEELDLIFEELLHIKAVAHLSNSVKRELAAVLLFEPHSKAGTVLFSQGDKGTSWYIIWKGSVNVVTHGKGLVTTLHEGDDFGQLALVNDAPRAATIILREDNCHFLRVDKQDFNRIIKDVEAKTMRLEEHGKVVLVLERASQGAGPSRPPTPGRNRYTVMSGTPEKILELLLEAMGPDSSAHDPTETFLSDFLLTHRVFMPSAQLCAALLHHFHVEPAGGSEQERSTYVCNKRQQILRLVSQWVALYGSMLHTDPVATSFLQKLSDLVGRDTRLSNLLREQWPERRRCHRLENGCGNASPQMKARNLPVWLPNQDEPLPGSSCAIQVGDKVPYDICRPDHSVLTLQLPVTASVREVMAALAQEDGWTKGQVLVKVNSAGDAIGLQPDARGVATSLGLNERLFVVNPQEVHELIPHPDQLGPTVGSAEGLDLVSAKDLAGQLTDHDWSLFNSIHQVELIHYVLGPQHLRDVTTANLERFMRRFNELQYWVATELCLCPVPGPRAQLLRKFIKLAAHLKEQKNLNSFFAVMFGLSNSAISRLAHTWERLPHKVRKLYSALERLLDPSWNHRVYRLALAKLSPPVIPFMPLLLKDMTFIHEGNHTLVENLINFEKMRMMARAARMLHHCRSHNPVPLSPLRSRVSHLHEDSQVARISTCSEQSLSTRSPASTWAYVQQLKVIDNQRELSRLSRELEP
Glucocorticoid receptor (Homo sapiens), sequence (P04150 whole entry, looked up, the tested form may be a part): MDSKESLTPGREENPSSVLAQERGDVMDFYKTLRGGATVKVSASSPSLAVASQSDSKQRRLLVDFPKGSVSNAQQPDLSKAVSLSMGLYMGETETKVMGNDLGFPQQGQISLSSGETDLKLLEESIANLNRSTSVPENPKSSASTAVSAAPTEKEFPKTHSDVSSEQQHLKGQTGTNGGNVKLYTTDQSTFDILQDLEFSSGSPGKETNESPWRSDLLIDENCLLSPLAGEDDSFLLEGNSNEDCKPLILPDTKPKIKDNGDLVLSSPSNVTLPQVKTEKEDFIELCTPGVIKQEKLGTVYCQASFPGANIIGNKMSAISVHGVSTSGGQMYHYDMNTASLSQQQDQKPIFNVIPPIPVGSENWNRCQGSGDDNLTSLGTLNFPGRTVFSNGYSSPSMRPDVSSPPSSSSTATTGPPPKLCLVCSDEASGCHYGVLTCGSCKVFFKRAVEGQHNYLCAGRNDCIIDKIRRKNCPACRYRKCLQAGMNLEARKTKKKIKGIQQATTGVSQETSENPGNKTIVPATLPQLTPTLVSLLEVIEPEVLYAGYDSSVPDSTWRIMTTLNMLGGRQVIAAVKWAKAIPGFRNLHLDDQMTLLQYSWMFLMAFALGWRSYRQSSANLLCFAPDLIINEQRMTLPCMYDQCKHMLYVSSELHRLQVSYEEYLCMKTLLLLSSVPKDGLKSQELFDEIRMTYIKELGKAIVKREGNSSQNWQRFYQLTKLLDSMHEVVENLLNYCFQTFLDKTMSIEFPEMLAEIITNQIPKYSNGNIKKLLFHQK
Rap guanine nucleotide exchange factor 4 (Homo sapiens), sequence (Q8WZA2 whole entry, looked up): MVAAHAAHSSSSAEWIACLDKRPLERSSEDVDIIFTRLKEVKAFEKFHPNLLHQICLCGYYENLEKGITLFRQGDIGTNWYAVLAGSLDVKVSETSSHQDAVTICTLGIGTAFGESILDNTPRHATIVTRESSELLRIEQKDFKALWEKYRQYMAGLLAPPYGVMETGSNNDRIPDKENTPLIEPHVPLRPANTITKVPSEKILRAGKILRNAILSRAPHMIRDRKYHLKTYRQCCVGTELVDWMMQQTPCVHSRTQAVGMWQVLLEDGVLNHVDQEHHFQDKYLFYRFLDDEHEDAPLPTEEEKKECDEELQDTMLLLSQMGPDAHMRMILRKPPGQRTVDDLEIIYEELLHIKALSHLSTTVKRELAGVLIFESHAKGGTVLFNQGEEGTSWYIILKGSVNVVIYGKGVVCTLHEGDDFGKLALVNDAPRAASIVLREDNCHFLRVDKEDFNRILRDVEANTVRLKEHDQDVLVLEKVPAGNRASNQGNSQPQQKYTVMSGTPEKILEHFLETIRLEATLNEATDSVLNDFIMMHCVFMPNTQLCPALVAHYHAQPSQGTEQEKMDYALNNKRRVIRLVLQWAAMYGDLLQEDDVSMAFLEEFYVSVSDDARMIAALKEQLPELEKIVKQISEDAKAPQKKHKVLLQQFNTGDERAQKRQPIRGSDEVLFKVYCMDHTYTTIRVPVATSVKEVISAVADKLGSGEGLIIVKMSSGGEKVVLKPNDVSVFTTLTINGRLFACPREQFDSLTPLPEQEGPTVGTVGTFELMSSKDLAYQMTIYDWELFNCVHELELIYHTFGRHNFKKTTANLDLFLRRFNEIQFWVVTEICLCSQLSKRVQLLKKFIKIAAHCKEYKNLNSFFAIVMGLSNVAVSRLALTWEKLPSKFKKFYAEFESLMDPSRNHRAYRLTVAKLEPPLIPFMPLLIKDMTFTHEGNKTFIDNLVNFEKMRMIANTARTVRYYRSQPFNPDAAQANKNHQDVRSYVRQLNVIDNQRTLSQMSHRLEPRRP
Dual specificity protein kinase CLK4 (Homo sapiens), sequence (Q9HAZ1 whole entry, looked up): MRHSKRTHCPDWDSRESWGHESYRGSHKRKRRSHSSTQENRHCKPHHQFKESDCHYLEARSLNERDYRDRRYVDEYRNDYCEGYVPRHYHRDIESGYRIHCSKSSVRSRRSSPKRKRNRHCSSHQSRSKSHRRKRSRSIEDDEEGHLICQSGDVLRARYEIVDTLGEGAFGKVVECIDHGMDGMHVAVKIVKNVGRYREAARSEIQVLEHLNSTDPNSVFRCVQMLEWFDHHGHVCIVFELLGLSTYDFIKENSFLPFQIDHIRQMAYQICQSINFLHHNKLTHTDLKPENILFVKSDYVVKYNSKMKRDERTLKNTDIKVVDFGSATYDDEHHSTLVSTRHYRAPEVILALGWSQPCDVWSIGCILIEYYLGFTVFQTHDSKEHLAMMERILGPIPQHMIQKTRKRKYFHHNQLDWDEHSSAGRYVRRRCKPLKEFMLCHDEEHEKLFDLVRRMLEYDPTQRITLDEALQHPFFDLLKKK
Lysosomal acid glucosylceramidase (Homo sapiens), sequence (P04062 whole entry, looked up): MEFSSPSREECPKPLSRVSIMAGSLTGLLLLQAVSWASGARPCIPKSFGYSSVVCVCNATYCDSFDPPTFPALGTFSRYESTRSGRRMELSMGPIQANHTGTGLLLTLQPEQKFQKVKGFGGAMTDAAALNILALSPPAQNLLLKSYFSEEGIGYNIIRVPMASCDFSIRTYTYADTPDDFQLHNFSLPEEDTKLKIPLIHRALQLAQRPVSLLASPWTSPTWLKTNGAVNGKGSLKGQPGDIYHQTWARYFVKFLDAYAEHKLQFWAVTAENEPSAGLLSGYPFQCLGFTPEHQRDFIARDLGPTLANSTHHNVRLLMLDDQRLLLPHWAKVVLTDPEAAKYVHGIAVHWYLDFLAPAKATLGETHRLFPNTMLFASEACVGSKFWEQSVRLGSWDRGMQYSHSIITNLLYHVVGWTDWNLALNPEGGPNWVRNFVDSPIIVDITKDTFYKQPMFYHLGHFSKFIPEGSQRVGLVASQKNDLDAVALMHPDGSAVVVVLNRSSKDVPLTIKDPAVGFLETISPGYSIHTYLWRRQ
3',5'-cyclic-AMP phosphodiesterase 4B (Homo sapiens), sequence (Q07343 whole entry, looked up): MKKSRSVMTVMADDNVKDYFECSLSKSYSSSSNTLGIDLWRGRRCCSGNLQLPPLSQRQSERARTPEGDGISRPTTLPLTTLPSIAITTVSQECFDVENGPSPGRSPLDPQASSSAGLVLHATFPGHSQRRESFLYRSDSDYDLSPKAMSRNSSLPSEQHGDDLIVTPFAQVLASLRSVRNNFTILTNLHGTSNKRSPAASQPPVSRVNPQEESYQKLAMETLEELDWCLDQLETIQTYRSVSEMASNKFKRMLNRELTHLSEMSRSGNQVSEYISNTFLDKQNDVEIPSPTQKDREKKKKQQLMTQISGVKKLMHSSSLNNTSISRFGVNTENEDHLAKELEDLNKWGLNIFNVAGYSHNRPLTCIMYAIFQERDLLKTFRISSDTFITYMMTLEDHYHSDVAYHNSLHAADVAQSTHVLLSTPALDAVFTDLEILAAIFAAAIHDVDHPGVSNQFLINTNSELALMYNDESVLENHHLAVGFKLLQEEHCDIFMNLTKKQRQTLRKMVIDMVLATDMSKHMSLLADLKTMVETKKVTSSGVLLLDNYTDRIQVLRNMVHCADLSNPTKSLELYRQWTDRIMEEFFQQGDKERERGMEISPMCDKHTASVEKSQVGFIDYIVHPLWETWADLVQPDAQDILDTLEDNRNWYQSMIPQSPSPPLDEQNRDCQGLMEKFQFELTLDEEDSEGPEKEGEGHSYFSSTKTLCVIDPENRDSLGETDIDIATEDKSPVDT
Cytochrome P450 1A2 (Homo sapiens), sequence (P05177 whole entry, looked up): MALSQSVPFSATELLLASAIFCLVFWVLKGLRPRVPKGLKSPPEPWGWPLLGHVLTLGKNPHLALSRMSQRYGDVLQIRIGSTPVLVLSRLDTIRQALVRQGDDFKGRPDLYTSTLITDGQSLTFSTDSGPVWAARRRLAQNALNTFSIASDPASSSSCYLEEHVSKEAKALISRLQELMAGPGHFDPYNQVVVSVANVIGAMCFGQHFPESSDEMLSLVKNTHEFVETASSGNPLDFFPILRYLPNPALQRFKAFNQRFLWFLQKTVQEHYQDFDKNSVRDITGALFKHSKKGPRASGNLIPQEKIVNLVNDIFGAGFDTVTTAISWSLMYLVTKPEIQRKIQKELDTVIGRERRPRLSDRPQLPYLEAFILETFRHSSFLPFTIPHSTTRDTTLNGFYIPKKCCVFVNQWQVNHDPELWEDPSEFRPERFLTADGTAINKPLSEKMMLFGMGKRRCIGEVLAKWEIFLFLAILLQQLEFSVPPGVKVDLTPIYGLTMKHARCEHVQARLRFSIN

In the case of `O=C1c2ccccc2-n2c1nc1ccccc1c2=O`, the Potency [1] is reported as “inactive”.

With `C[n+]1ccc(/C=C/c2ccc3ccccc3c2)cc1` the Potency [1] was “inactive”.

With `COc1cc2c(cc1OC)C(/C=C/c1ccc(OC)c(OC)c1OC)=NCC2` the Potency [1] was “inactive”.

For `Cc1nc(-c2coc3c(O)c(O)ccc3c2=O)cs1`, the Potency [1] was “inactive”.

In the case of `CC1CCC(C(C)[C@H]2CCC3C4CC(=O)C5C[C@@H](O)CC[C@]5(C)C4CC[C@@]32C)=NC1` (some centres undefined), the Potency [1] is reported as “inactive”.

For `Cc1cn2c(=O)c3ccccc3nc2n2c(=O)c3ccccc3nc12`, the Potency [1] was “inactive”.

With `O=CN1CCc2c([nH]c3ccccc23)C1c1cccc2cccnc12` (centres undefined) the Potency [1] was “inactive”.

With `CC(=O)OC[C@@]12C(=O)[C@@H](O)[C@@H](C)[C@]3(C[C@@H](c4ccoc4)O[C@@H]3OC(C)=O)[C@H]1CCC[C@]21CO1` the Potency [1] was “inactive”.

With `O=c1oc2cc(O)ccc2cc1-c1ccc2c(c1)OCCO2` the Potency [1] was “inactive”.

With `C=CC(C1=CC(=O)C=CC1=O)c1ccc(O)cc1` (centres undefined) the Potency [1] was “inactive”.

With `COc1ccc([C@@H]2[C@@H](O)[C@H](O)[C@@H](C)N2C)cc1OC` the Potency [1] was “inactive”.

In the case of `C=C1C[C@]23CC[C@H]4C(CO)(CO)C[C@@H](O)C[C@@]4(C)[C@@H]2CC[C@H]1C3`, the Potency [1] is reported as “inactive”.

In the case of `COc1ccccc1C1OC(=O)CC1C(=O)OC[C@@H]1CCCN2CCCCC12` (some centres undefined), the Potency [1] is reported as “inactive”.

For `COc1c2c(nc3occc13)C(CC=C(C)C)(OC)C(=O)C=C2` (centres undefined), the Potency [1] was “inactive”.

For `O=C(O)C1CC[C@@](C(=O)O)(c2ccccc2)c2ccccc21` (some centres undefined), the Potency [1] was “inactive”.

For `CC1=CC[C@@]2(CO)COC(c3ccccc3O)C1C2` (some centres undefined), the Potency [1] was “inactive”.

In the case of `COc1ccc(C(=O)N2CCC3(CC2)CN(c2ccncc2)C3)cc1`, the Potency [2] is reported as > 11.4 µM (inactive), the activity change, negative = inhibition [3] is reported as 4.67% (inactive) and the Potency [4] is reported as “inactive”. The activity change, negative = inhibition [5] was -16% (inactive), the activity, negative = inhibition [6] was 5.81% (inactive) and the Potency [7] was > 46 µM (inactive). The Potency [8] was “inactive”, the Potency [9] was “inactive” and the activity change, negative = inhibition [10] was -1.18% (inactive). The max response [10, 20] was -4.69%, the max response [10, 21] was -4.19% and the Potency [1] was “inactive”. The Potency [11] was “inactive”, the outcome [12] was “inactive” and the outcome [13] was “inactive”. The Potency [14] was “inactive”.

For `CC1=NN(c2ccc([N+](=O)[O-])cc2)C(=O)C1[N+](=O)[O-]` (centres undefined), the Potency [1] was “inactive”.

In the case of `COc1c2c(cc3c1C(NC(N)=O)[N+](C)(C)CC3)OCO2` (centres undefined), the Potency [1] is reported as “inactive”.

For `COc1ccc(/C=C/C(=O)/C=C/c2ccc(OC)cc2OC)c(OC)c1`, the Potency [1] was “inactive”.

With `COc1cc2c(cc1OC)C(c1ccccc1)=NCC2` the Potency [1] was “inactive”.

For `COc1cc(C)c(CC/C(C)=C/C=C/C(C)=O)c(C)c1C`, the Potency [1] was “inactive”.

With `O=C(c1cccc(F)c1)N1CCC2(CC1)CN(c1cccc(-c3ccccc3)c1)C2` the Potency [2] was > 11.4 µM (inactive), the activity change, negative = inhibition [3] was -6.1% (inactive) and the Potency [4] was 12.6 µM (active). For the same molecule, the activity, negative = inhibition [6] was -13.4% (inactive), the Potency [7] was > 46 µM (inactive) and the Potency [8] was “inactive”. The Potency [9] was 3.16 µM (active), the activity change, negative = inhibition [10] was -19.2% (inactive) and the max response [10, 20] was -4.49%. The max response [10, 21] was -20.8%, the Potency [1] was “inactive” and the Potency [11] was “inactive”. For the same molecule, the outcome [12] was “inactive”, the outcome [13] was “inactive” and the Potency [14] was “inactive”.

For `C=C(C(=O)O)[C@@H]1CC[C@@]2(C)CCC[C@](C)(O)[C@@H]2C1`, the Potency [1] was “inactive”.

With `CC1OCC23CC[C@@]4(C)CCC(C)(C)C[C@H]4[C@]2(C)CCC12C3CC[C@@]1(C)C2C(=O)CC(=O)[C@@H]1C` (some centres undefined) the Potency [1] was “inactive”.

With `COCC(=O)N1CCC2(CC1)CN(c1ccccn1)C2` the Potency [2] was > 11.4 µM (inactive), the activity change, negative = inhibition [3] was -0.233% (inactive) and the Potency [4] was “inactive”. The activity change, negative = inhibition [5] was 1.7% (inactive), the activity, negative = inhibition [6] was 9.91% (inactive) and the Potency [7] was > 46 µM (inactive). For the same molecule, the Potency [8] was “inactive”, the activity change, negative = inhibition [10] was 1.23% (inactive) and the max response [10, 20] was 1.59%. The max response [10, 21] was 3.63%, the Potency [1] was “inactive” and the Potency [11] was “inactive”. For the same molecule, the outcome [12] was “inactive”, the outcome [13] was “inactive” and the Potency [14] was “inactive”.

With `C[C@@H]1C(=O)CC2C(C)(C)CCC[C@]2(C)[C@@]1(O)CCc1ccoc1` (some centres undefined) the Potency [1] was “inactive”.

For `COc1ccc(-c2nc3cnc(N4CCNCC4)nc3n(Cc3cccs3)c2=O)cc1`, the Potency [4] was 3.98 µM (active), the activity change, negative = inhibition [5] was 182% [activator] (active) and the Potency [15] was > 46 µM (inactive). The Potency [7] was > 46 µM (inactive), the outcome [16] was “inactive” and the Potency [8] was “inactive”. The activity change, negative = inhibition [10] was 1.49% (inactive), the max response [10, 20] was 7.67% and the max response [10, 21] was 6.52%. The Potency [17] was “inactive”, the Potency [18] was “inactive” and the Potency [19] was “inactive”. The Potency [1] was “inactive” and the outcome [12] was “inactive”.

From PubChem BioAssay (NCATS)
